Source: PubChem BioAssay (National Center for Advancing Translational Sciences (NCATS))
Most compounds without a hit are left out; they make up all but 1.3% or so of the library.
Akt phos inh: inhibitors of Akt phosphorylation | Neuro2A IGF-stimulated pAkt S473 HTRF, 20 min; active compounds read low | activity change, % for hits at 50 µM | 360,000 tested, 0.32% active | AID 651550; in the data active = activity change below about -80%; inconclusive = mostly about -51% to -80%; also: % is scaled to controls: 0 for no effect and ±100 for the full control effect
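Single-point screen (50 µM final compound) in Neuro2A cells stimulated 20 min with 6 nM IGF at 37 deg C. After lysis, Ser473-phosphorylated Akt read by HTRF (ex 330 nm, em 615/665 nm) as the 665/615 ratio.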
gsp ag: activates gsp, the McCune-Albright syndrome mutation. 340,000 tested, 0.13% active. gsp mutant cells, cAMP HTRF, 30 min. Potency, µM (highest dose often 76.9 µM), for inactives: top-dose activation (cAMP increase), hits mostly activators. AID 624287; active = well fitted activation curve with a large enough effect; inconclusive = small, poorly fitted or top-dose-only effect, or another doubt; inactive = no such curve, though single readings can be large or run the other way; cell line not stated here;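 also: phosphodiesterase inhibitor Ro 20-1724 added with compounds to block cAMP breakdown; potency is read from the fitted curve at half-maximal effect; nearly all actives have a fitted effect of over 60% in size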
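Cells in DMEM/10% FBS with G418 were pretreated with compounds in DMSO plus […] (300 uM stock) for 30 min at 37C. cAMP was measured by HTRF (cAMP-d2 plus anti-cAMP antibody-K) after 30 min at room temperature.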
RXFP1 antag: RXFP1 (human) relaxin receptor antagonism | Q9HBX9 | activity change, negative = inhibition, % at 57.5 µM | 350,000 tested, 0.59% active | HEK293-RXFP1, relaxin-stimulated cAMP HTRF, 30 min; active compounds read low;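 active = activity change of -60% or lower, but not beyond a set lower limit; inconclusive = change between -60% and -40%, or beyond the set limit; inactive = change above -40%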; also: % is scaled to controls: 0 for no effect and ±100 for the full control effect
RXFP1 agonist: agonists of human relaxin receptor RXFP1; HEK293T-RXFP1 cAMP TR-FRET, 30 min; response scale: percent of porcine relaxin response, buffer zero; Q9HBX9; 370,000 tested, 0.3% active; Potency, µM (series often up to 57.5 µM), inactives show at the highest dose activation, most hits filed as activators; active = well fitted activation curve with a large enough effect; inconclusive = small, poorly fitted or top-dose-only effect; also: potency is read from the fitted curve at half-maximal effect; % is scaled to controls: 0 for no effect and ±100 for the full control effect; nearly all actives have a fitted effect of over 60% in size
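Agonist response is measured as cAMP accumulation in an RXFP1-transfected HEK293T line under PDE4 inhibition. Values are scaled between buffer-only and 29 nM porcine relaxin, and EC50s come from standard Hill equation fits.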
TSHR antag: blocks TSH signaling through the human TSH receptor | P16473 | TSHR-expressing cells, TSH-stimulated cAMP HTRF, 2 h; active compounds read low | activity change, negative = inhibition, % at 11.5 µM | 330,000 tested, 0.2% active | AID 504810;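 active = activity change below a set negative limit, meaning inhibition stronger than a set level, cut at about -70% in these data; inconclusive = activity change between two set negative limits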; also: % is scaled to controls: 0 for no effect and ±100 for the full control effect
Target sequence (P16473 whole entry, looked up): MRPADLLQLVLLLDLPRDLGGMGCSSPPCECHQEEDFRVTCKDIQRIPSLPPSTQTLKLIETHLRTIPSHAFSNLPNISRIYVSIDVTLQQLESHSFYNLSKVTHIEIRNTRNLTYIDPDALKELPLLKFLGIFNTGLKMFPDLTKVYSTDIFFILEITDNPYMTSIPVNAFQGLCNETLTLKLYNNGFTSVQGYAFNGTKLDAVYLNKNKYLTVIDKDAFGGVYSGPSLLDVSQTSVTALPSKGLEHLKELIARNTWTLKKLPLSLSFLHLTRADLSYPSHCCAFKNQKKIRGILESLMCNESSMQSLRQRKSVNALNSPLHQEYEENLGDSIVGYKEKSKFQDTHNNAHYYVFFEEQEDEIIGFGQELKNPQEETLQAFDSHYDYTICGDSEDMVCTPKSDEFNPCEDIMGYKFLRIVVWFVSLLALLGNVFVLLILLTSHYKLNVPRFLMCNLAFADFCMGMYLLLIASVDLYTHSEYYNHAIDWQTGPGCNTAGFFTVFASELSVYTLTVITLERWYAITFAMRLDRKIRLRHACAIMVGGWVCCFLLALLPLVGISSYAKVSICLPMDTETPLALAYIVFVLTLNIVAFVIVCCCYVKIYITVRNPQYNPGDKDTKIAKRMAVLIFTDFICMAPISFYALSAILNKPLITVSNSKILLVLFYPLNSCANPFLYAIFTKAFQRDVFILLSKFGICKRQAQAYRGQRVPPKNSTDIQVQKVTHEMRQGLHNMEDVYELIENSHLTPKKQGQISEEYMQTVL
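Inhibition of cAMP made by TSHR-expressing cells under TSH stimulation (4nM final, EC80; 2 h, 37 deg C) is quantified with a one-step lysis HTRF kit, anti-cAMP cryptate versus cAMP-d2.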
gsp antagonist: antagonizes gsp, the McCune-Albright syndrome mutation; gsp-mutant cells, cAMP HTRF, 30 min; Potency, µM (highest dose often 76.9 µM), inactives show top-dose activity change, negative = inhibition, most hits filed as inhibitors; 340,000 tested, 0.4% active; AID 624288; calls by dose curve; cell line not stated here;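 also: intracellular cAMP measured with PDE inhibitor Ro 20-1724 present during compound exposure; potency is read from the fitted curve at half-maximal effect; % is scaled to controls: 0 for no effect and ±100 for the full control effect; nearly all actives have a fitted effect of over 65% in size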
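HTRF cAMP read-out (cAMP-d2 plus anti-cAMP antibody-K in lysis buffer, 30 min RT). Before lysis, cells are exposed to compounds with […] for 30 min at 37C in DPBS containing Ca/Mg, BSA and Tween 20.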
The depositor's hits bear a star; i = inactive; ? = inconclusive; . = no result shown; [ ] = another dose, or the depositor's remark.

SMILES	Akt phos inh	gsp ag	RXFP1 antag	RXFP1 agonist	TSHR antag	gsp antagonist
Cc1ccc(-n2c(C)nc3ccccc3c2=O)c(C)c1	i	-10.6%	0.1	-1.2%	-72.4*	-9.0%
CCCOc1ccc(C(=O)CCC(=O)NNC(=O)c2ccncc2)cc1	i	-36.7%	-15.0	0.5%	-16.8	4.1%
Cc1cc(C)n(-c2ccc(NN=C(C#N)C#N)cc2)n1	i	-0.9%	-14.2	-0.6%	-29.4	?
Cc1ccccc1CN1C(=O)C(C)N=C(c2ccccc2)c2ccccc21 (stereo not given)	.	.	-69.8*	1.9%	.	.
O=c1[nH]c(O)c(N=Nc2ccc([N+](=O)[O-])cc2)c(=O)[nH]1	i	?	6.7	14.1µM*	19.8	1.6%
CC(C)c1ccc(N=Nc2c(O)[nH]c(=O)[nH]c2=O)cc1	i	-68.6%	-0.3	-1.4%	-1.9	-5.6%
CCc1cc(-c2nnn(CCC3COCCO3)c2CC)cc(CC)c1-c1cn(Cc2ccc3ccccc3c2)nn1 (stereo not given)	i	-111.5%	7.7	.	.	.
N#CC(C#N)=NNc1ccc([N+](=O)[O-])cc1	i	-19.4%	-28.6	1.1%	-75.9*	50.1µM*
CCC(C)C(C)(COC(N)=O)COC(N)=O (stereo not given)	.	.	3.2	.	.	.
O=C1NC(=O)C(=Cc2ccc(N3CCN(C(=O)c4ccccc4)CC3)c([N+](=O)[O-])c2)C(=O)N1	i	4.6%[15.4 µM]	-74.8*	-0.6%	-2.6	-14.7%
Cc1ccc(-c2ccc3c(c2)O[C@H](CN(C)C(=O)CC2CC2)[C@H](C)CN([C@@H](C)CO)S3(=O)=O)cc1	i	18.5%	2.0	.	.	.
N#CC(C#N)=NNc1ccc(-n2ccc(C(F)(F)F)n2)cc1	i	?	?	0.8%	-76.1*	31.6µM*
CCN(C(=O)CN1CC=C(c2ccccc2)CC1)c1c(N)n(Cc2ccccc2)c(=O)[nH]c1=O	i	7.9%[15.4 µM]	-61.0*	-0.4%	0.5	9.6%
COc1ccc(N2C(=O)/C(=C/c3cccs3)C(=O)NC2=S)cc1	i	18.6%[15.4 µM]	0.7	-0.6%	-6.2	-15.6%
CC1(C)CC/C(=C\c2ccc(Cl)cc2)C1(O)Cn1cncn1 (stereo not given)	.	.	-35.4	.	.	.
O=C1C=CC(=O)C2C1C1(Cl)C(Cl)=C(Cl)C2(Cl)C1(Cl)Cl (stereo not given)	i	-8.4%	-94.8*	.	.	-18.4%
Cc1ccc(-c2c(C)n3c4c(=O)n(C)c(=O)n(C)c4nc3n2CCO)cc1	.	.	-9.4	?	.	.
CCOC(=O)C(O)(c1ccc(N(CC)S(=O)(=O)c2ccccc2)cc1)C(F)(F)F (stereo not given)	i	-23.8%	-6.6	2.3%	-9.7	-9.5%
NCC(CC(=O)O)c1ccc(Cl)cc1 (stereo not given)	-108.5%*	-15.3%	2.6	-1.0%	3.9	11.1%
Cc1oc(-c2ccccc2)nc1CN1C(=O)C(C)N=C(c2ccccc2F)c2cc(Cl)ccc21 (stereo not given)	i	7.6%	.	1.9%	-6.1	?
COc1ccc(N2C(=O)/C(=C/C=C/c3ccccc3[N+](=O)[O-])C(=O)NC2=S)cc1	i	-4.5%[15.4 µM]	-76.6*	0.8%	5.0	-5.6%
O=C(Nc1ccc(N2CCOCC2)cc1)C1CCN(S(=O)(=O)c2cccc(C(F)(F)F)c2)CC1	i	-36.4%	-5.1	.	.	.
CCN(c1ccc(C(O)(C(=O)OC)C(F)(F)F)cc1)S(=O)(=O)c1ccccc1 (stereo not given)	-125.4%*	0.3%	-2.2	2.6%	-11.3	-17.1%
CCc1ccc(NC(=O)c2cnc3sc(N4CCCC4)nn3c2=O)cc1	.	.	7.8	?	.	.
CC[N+]1(CC)CCC(OC(=O)C(O)(c2ccccc2)c2ccccc2)C1 (stereo not given)	.	.	9.9	.	.	.
CCN(CC)S(=O)(=O)c1ccc(NN=C(C#N)C#N)cc1	i	6.0%	-18.3	0.2%	-70.3*	-30.4%
C=CCC1=C(C)C(OC(=O)C2C(C=C(C)C)C2(C)C)CC1=O (stereo not given)	.	.	-70.2*	.	.	.
